Entries with a potency or affinity are not part of this list.
Columns and labels:
Staphylococcus aureus = conditions: Concentration 32 ug.mL-1;; ASSAY_TEST Inhibition of Bacterial Growth; detection method Absorption (OD600); MEDIA CAMHB; plate type 384well; NBS; CORNING #3640; time 18 hr
Escherichia coli = conditions: Concentration 32 ug.mL-1;; ASSAY_TEST Inhibition of Bacterial Growth; detection method Absorption (OD600); MEDIA CAMHB; plate type 384well; NBS; CORNING #3640; time 18 hr

Row | Structure (SMILES) | Inhibition (Staphylococcus aureus) [%] | Inhibition (Escherichia coli) [%]
1 | CCOc1ccc(C(=O)CSc2nnc3c(=O)n(-c4ccc(OCC)cc4)ccn23)cc1 | 18.9 | 1.24
2 | CCCNC(=O)Cn1nc2cc(C)nc(Nc3cc(C)cc(C)c3)n2c1=O | 13.08 | 0.71
3 | COc1ccc(NC(=O)c2ccc3nn(CC(=O)Nc4cc(Cl)ccc4OC)c(=O)n3c2)cc1 | 7.85 | -6.87
4 | CCCc1nnc2c(=O)n(CC(=O)Nc3ccc4c(c3)OCCO4)c3ccccc3n12 | 2.35 | -7.37
5 | O=c1c2nnc(SCc3ccc(F)cc3)n2ccn1-c1ccc(Br)cc1 | 3.87 | -5.68
6 | COc1ccc(NC(=O)CSc2nnc3ccc(C(=O)Nc4cccc(F)c4)cn23)cc1 | 8.78 | 3.37
7 | O=S(=O)(c1cccn2cnnc12)N(Cc1cccc(Cl)c1)c1cc(F)cc(F)c1 | 17.81 | -3.49
8 | CC(C)n1c(=O)c2ccc(C(=O)NC3CCCC3)cc2n2c(=O)n(Cc3cccc(C(F)(F)F)c3)nc12 | 8.2 | 0.25
9 | O=C(Cn1nc2c(Oc3ccccc3)nccn2c1=O)Nc1ccccc1C(F)(F)F | 2.85 | -0.6
10 | Cc1ccc(CNC(=O)Cn2nc3c(SC4CCCCC4)nccn3c2=O)cc1 | 7.11 | -3.86
11 | Cc1cc(C)cc(N(Cc2cccc(Cl)c2)S(=O)(=O)c2cccn3cnnc23)c1 | 7.13 | -3.73
12 | COc1ccc(NC(=O)Cn2nc3c(SCc4ccc(Cl)cc4)nccn3c2=O)cc1 | 4.07 | -0.18
13 | Cc1ccc(NC(=O)Cn2nc3ccc(SC(C)C)nn3c2=O)c(C)c1 | -3.52 | 4.56
14 | Cc1ccc(C)c(NC(=O)Cn2nc3ccc(-c4ccccc4)nn3c2=O)c1 | -0.8 | -9.05
15 | O=C(CSc1nnc2c(=O)n(-c3ccccc3)ccn12)Nc1ccc(Br)cc1F | 2.85 | -9.92
16 | O=C(CSc1nnc2c(=O)n(-c3ccccc3)ccn12)Nc1cc(F)ccc1F | 5.32 | -13.66
17 | Cc1ccc(NC(=O)CSc2nnc3c4cc(-c5ccccc5)nn4ccn23)c(C)c1 | -9.27 | -11.37
18 | CC(C)c1ccc(N(Cc2ccccc2)S(=O)(=O)c2cccn3cnnc23)cc1 | 5.98 | -8.68
19 | CCc1nnc2c(S(=O)(=O)N(Cc3cccc(C)c3)c3ccc(Cl)cc3)cccn12 | 8.39 | 0.27
20 | Cc1cccc(-c2nc(CSc3nc4ccccc4n4c(C)nnc34)c(C)o2)c1 | 9.9 | 1.23
21 | COc1ccc(N(Cc2ccc(OC)c(F)c2)S(=O)(=O)c2ccc3nncn3c2)cc1 | 2.98 | -0.06
22 | CCOc1ccc(-n2ccn3c(SCC(=O)c4ccc(C)cc4)nnc3c2=O)cc1 | 16.97 | -1.19

Row | Structure (SMILES) | Inhibition (Staphylococcus aureus) [%] | Inhibition (Escherichia coli) [%]
23 | COc1ccccc1N1CCN(C(=O)Cn2nc3ccc(-c4ccc(Cl)cc4)nn3c2=O)CC1 | 8.63 | 0.78
24 | Cc1ccc(-c2ccc3nn(CC(=O)Nc4ccc(Cl)cc4)c(=O)n3n2)cc1C | 7.83 | -3.03
25 | COc1ccc(NC(=O)Cn2nc3nc(N4CCCCCC4)ccn3c2=O)cc1Cl | -1.58 | -10.88
26 | C=Cc1ccc(CSc2nnc3c(=O)n(-c4ccc(F)cc4)ccn23)cc1 | 18.57 | -2.33
27 | Cc1cc(C)cc(NC(=O)Cn2nc3ccc(-c4ccc(C)c(C)c4)nn3c2=O)c1 | 1.36 | -7.85
28 | O=C(CSc1nc2ccccc2n2cnnc12)Nc1cccc(Br)c1 | -6.77 | -14.46
29 | COc1ccc(-c2cc3c4nn(CC(=O)Nc5c(C)cccc5C)c(=O)n4ccn3n2)cc1 | 3.68 | -1.14
30 | O=C(Cn1nc2c(Oc3ccccc3)nccn2c1=O)Nc1ccc(Br)cc1F | -5.68 | -11.64
31 | COC(=O)c1ccc(NC(=O)Cn2nc3c(Oc4ccccc4)nccn3c2=O)cc1 | 1.06 | -10.41
32 | Cc1cc2nn(CC(=O)Nc3ccc(Cl)cc3)c(=O)n2c(Nc2ccc(F)c(C)c2)n1 | 4.83 | -2.12
33 | Cc1oc(-c2ccc(OC(C)C)cc2)nc1CSc1nc2ccccc2n2c(C(C)C)nnc12 | -4.43 | -16.17
34 | Cc1ccccc1Oc1nccn2c(=O)n(CC(=O)Nc3cc(F)ccc3F)nc12 | 11.37 | -2.39
35 | Cc1cc(C)cc(N(Cc2ccccc2)S(=O)(=O)c2cccn3c(C)nnc23)c1 | -1.33 | -7.5
36 | COc1cccc(-n2ccn3c(SCC(=O)NCc4ccco4)nnc3c2=O)c1 | 13.02 | -1.73
37 | CCCCN(CC)c1ccc2nnc(CCc3nc(-c4ccc5c(c4)OCO5)no3)n2n1 | -15.7 | 1.35
38 | O=c1c2sccc2n2c(=O)n(Cc3c(F)cccc3Cl)nc2n1CCc1ccccc1 | 3.01 | -6.52
39 | O=C(Cn1nc2c(Sc3cccc(F)c3)nccn2c1=O)Nc1ccc(F)c(Cl)c1 | -0.79 | -15.42
40 | Cc1nnc2ccc(S(=O)(=O)N(Cc3cccc(F)c3)c3ccc(F)cc3)cn12 | -0.57 | -11.39
41 | Cc1ccc(-c2cc3c4nnc(SCC(=O)Nc5cccc(Cl)c5C)n4ccn3n2)cc1 | -6.47 | -2.31
42 | O=C(CCc1nnc2c3cc(-c4ccc(F)cc4)nn3ccn12)N1CCC(Cc2ccccc2)CC1 | 6.97 | -0.02
43 | COC(=O)c1cccc(NC(=O)Cn2nc3c(SCc4ccc(Cl)cc4)nccn3c2=O)c1 | 6.19 | -8.47

Reference: ChEMBL document CHEMBL4513146, “CO-ADD screening of Karazin Kharkiv National University (Ukraine) compounds”
